Screens (PubChem)
Giardia FBPA inh: inhibitors of Giardia lamblia fructose-1,6-bisphosphate aldolase. Potency, µM (doses to about 59.6 µM), for inactives: at the highest dose activity, negative = inhibition, hits mostly inhibitors. purified Giardia FBPA. AID 2451. 290,000 tested, 0.71% active; note: nearly all actives have a fitted effect of over 55% in size
Target sequence (A8B2U2 whole entry, looked up): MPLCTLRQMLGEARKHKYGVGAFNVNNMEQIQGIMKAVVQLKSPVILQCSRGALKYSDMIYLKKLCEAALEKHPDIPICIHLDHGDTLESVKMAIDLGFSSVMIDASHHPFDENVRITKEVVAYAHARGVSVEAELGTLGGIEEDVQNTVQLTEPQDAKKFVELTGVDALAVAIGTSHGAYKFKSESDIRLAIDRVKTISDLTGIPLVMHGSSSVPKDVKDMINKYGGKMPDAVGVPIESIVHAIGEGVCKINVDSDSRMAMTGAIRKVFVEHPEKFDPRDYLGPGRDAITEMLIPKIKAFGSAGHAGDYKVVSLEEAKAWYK
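Giardia FBPA (40 nM reagent) was preincubated 10 min at RT with compound (up to 57.5 uM final), then substrate plus GAPDH/TPI/NAD/arsenate coupling system with diaphorase/resazurin was added; resorufin fluorescence (525/598 nm) was read after 20 min.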
RE007 growth inh: less growth of the S. pombe RE007 Vpr strain; S. pombe RE007 Vpr strain, BacTiter-Glo ATP luminescence, 24 h; Potency, µM (series often up to 92.2 µM), for the others: at the top dose activity change, negative = less growth, usual class: inhibitors; 360,000 tested, 0.21% active; AID 651644; active = well fitted falling curve with a large enough effect; inconclusive = small, poorly fitted or top-dose-only effect; inactive = no such curve, though single readings can be large or run the other way; note: nearly all actives have a fitted effect of over 50% in size
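Fission yeast strain RE007, carrying one chromosomally integrated HIV-1 vpr copy, was seeded at OD 0.01 in PMG+AL medium with 23 nL pinned compound. After 24 h at 30 °C and 99% humidity, viability was read by BacTiter-Glo luminescence.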
LmPK inh: LmPK (Leishmania mexicana) enzyme inhibition. purified LmPK, Kinase-Glo ATP luminescence, 1 h. Q27686. 290,000 tested, 0.37% active. Potency, µM (top dose mostly 57.5 µM), inactives show at the highest dose activity change, negative = inhibition, most hits filed as inhibitors. AID 1721
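Pyruvate kinase activity monitored as ATP production (luciferase luminescence). Conditions: 0.1 nM enzyme, 0.5 mM PEP, 0.1 mM ADP, 1 h, RT; normalized against uninhibited and no-enzyme wells.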
Sm TGR block: inhibitors of Schistosoma mansoni thioredoxin glutathione reductase. purified TGR, DTNB reduction, TNB absorbance 405 nm. 360,000 tested, 3% active. Q962Y6. Potency, µM (doses to about 114 µM), inactives show top-dose activity change, negative = inhibition, hits mostly inhibitors; note: nearly all actives have a fitted effect of over 60% in size
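Kinetic colorimetric format: TGR-catalysed, NADPH-driven DTNB reduction monitored via TNB absorbance. Enzyme dispensed at 20 nM; compound exposure 15 min at room temperature before reaction start.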
Tb PYK inh: T. brucei pyruvate kinase inhibition; Q57TT1; TbPYK enzyme, Kinase-Glo Plus ATP luminescence, 45 min; Potency, µM (titrated, usually from 76.8 µM), without a hit: at the highest dose activity, negative = inhibition, hits mostly inhibitors; 410,000 tested, 0.12% active; note: nearly all actives have a fitted effect of over 50% in size
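Screened from lowest to highest concentration, compounds were pinned into TbPYK/substrate mixtures, and ADP (130 uM final) was added. Plates sat at room temperature for 45 min prior to Kinase-Glo Plus detection by luminescence.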
* = called active by the depositor; ? = inconclusive; nt = not tested or not shown; [ ] = dose if it differs, or a comment. Only some compounds are listed: those with a hit (about 3.3% of all), similar ones and a draw of the others. Unless noted, calls come from the whole dose curve; as a rule, active = well fitted curve in the direction sought with a large enough effect; inconclusive = small, poorly fitted or top-dose-only effect, or another doubt; inactive = no such curve, though single readings can be large; an effect the other way counts as inactive or inconclusive. % is set by controls: 0 for no effect and ±100 for the full control effect; potency is the fitted concentration of half-maximal effect.

SMILES	Giardia FBPA inh	RE007 growth inh	LmPK inh	Sm TGR block	Tb PYK inh
C#CCOc1ccc(Br)cc1C(c1c(C)[nH][nH]c1=O)c1c(C)[nH][nH]c1=O	11%	-8%	-5%	45µM*	8%
COc1ccc(Cn2c(-c3ccc(OC)cc3)nc3ccccc32)cc1	-9%	-13%	2%	-4%	0%
O=C(O)CCc1ccc(-c2ccccc2)n1-c1cccc(C(=O)O)c1	0%	-15%	-4%	11µM*	-9%
COC(=O)c1sccc1NC(=O)C1C2C=CC(O2)C1C(=O)O (stereo unspecified)	4%	8%	6%	-8%	-9%
CCn1c(=O)oc2cc(NC(=O)CCl)ccc21	-9%	21%	7%	40µM*	-1%
S=C1SCN(Cc2ccco2)CN1Cc1ccco1	?	35µM*	-6%	0%	-9%
COc1cccc(/C=C/c2[nH]c(=O)[nH]c(=O)c2[N+](=O)[O-])c1O	-4%	-20%	-18%	35µM*	0%
O=C(O)c1cccc(Cn2c(Cl)c(/C=N/NC(=O)c3cc4ccccc4cc3O)sc2=O)c1	6%	-7%	4%	32µM*	0%
Cc1cc(-c2n[nH]c(=S)n2/N=C/c2ccc(C)s2)n[nH]1	9%	11%	-5%	4%	?
O=C(NNc1cc(C(F)(F)F)ccc1Cl)c1ccc(=O)[nH]c1	-7%	77%	2%	-11%	9%
CN(CC(=O)Nc1ccccc1Cl)C(=O)COC(=O)/C=C/c1ccccc1	nt	-14%	nt	0%	5%
CCOC(=O)c1ccccc1NC1CC(=O)N(c2ccccc2C)C1=O (stereo unspecified)	-5%	-12%	-12%	3.5µM*	-13%
CCCOc1ccc(N2C(=O)CC(N3CCN(CCN=CC4=C(O)CC(C)(C)CC4=O)CC3)C2=O)cc1 (stereo unspecified)	5%	?	-1%	nt	4%
Clc1ccccc1C(c1nnnn1Cc1ccco1)N1CCN(Cc2ccco2)CC1 (stereo unspecified)	-7%	-5%	-5%	32µM*	5%
O=C1NC(c2ccccn2)Nc2sc3c(c21)CCC3 (stereo unspecified)	?	?	-9%	32µM*	-13%
FC(F)(F)c1ccccc1-c1nc(-c2ccncc2)no1	6%	6%	1%	2%	0%
O=S(=O)(c1cccnc1)N1CCn2cccc2C1c1ccccc1F (stereo unspecified)	nt	1%	nt	32µM*	0%
COC(=O)C1=C(C)N(c2ccc(OC)cc2)C(=O)/C1=C\c1cccs1	-1%	5%	3%	-11%	-1%
COc1ccc(NC(=O)/C=C/c2ccco2)cn1	-27%	2%	-2%	8.9µM*	-1%
C=CCOc1ccc(C2/C(=C(\O)c3ccc4c(c3)CC(C)O4)C(=O)C(=O)N2CCN2CCOCC2)cc1OCC (stereo unspecified)	-1%	-6%	-3%	40µM*	5%
Cc1[nH]c2ccc(C(=O)NCCCN3CCCCCC3)cc2c1C	nt	-9%	-2%	?	-21%
CN(C)Cc1c(C(=O)N/N=C/c2ccc(OCc3ccc(F)cc3)cc2)nnn1-c1nonc1N	-2%	2%	-4%	-3%	-2%
O=C(NCCO)c1ccc2nc(-c3ccco3)c(-c3ccco3)nc2c1	?	-19%	4%	1.8µM*	-37%
CC1=C(C)C(=O)C(N2CCOCC2)=CC1=O	1.4µM*	-29%	-21%	-20%	-3%
CCOC(=O)c1cc(-c2ccco2)nc2c1c(C)nn2CCC#N	-3%	-14%	-1%	4µM*	-5%
SMILES	Giardia FBPA inh	RE007 growth inh	LmPK inh	Sm TGR block	Tb PYK inh
CCOC(=O)c1ccccc1Nc1cc(C)nc2nc(-c3ccco3)nn12	nt	nt	nt	18µM*	4%
O=C(CSc1nnc(-c2ccc(S(=O)(=O)N3CCCC3)cc2)o1)NCc1ccco1	-2%	-2%	0%	45µM*	-3%
COc1ccccc1CCNC(=O)C(=O)NCC(c1ccco1)S(=O)(=O)c1cccs1 (stereo unspecified)	nt	nt	nt	18µM*	4%
O=C1CC(N2CCN(c3ccc(F)cc3)CC2)C(=O)N1Cc1cccs1 (stereo unspecified)	0%	-24%	2%	?	-9%
O=S1(=O)CC/C(=N\O)c2ccccc21	5%	9%	1%	-1%	3%
CC1CCCC(NC(=O)COC(=O)/C=C/c2ccco2)C1C (stereo unspecified)	nt	-7%	nt	45µM*	-4%
CCOC(=O)c1c(C)nn(-c2ccc(NC(=O)/C=C/C(=O)O)cc2)c1C	8%	2%	-3%	50µM*	-7%
Cc1ccc(C)c(NC(=O)C2C3C=CC(O3)C2C(=O)O)c1 (stereo unspecified)	13%	-3%	4%	45µM*	-15%
CCOc1ccccc1OCCCC(=O)Nc1cccc(S(=O)(=O)N2CCOCC2)c1	nt	-20%	nt	-8%	-4%
CCOC(=O)N1CCC2(CC1)C(C#N)=C(N)OC1=C2C(=O)CC(C)(C)C1	2%	4%	-1%	1%	-21%
COc1ccc(N2CSC3=C(C#N)C(c4cc(OC)c(OC)cc4OC)CC(=O)N3C2)c(OC)c1 (stereo unspecified)	2µM*	0%	-17%	6.3µM*	8.9µM*
O=C(OC[C@H]1O[C@@H](OC(=O)c2cc(O)c(O)c(OC(=O)c3cc(O)c(O)c(O)c3)c2)[C@H](OC(=O)c2cc(O)c(O)c(OC(=O)c3cc(O)c(O)c(O)c3)c2)[C@@H](OC(=O)c2cc(O)c(O)c(OC(=O)c3cc(O)c(O)c(O)c3)c2)[C@@H]1OC(=O)c1cc(O)c(O)c(OC(=O)c2cc(O)c(O)c(O)c2)c1)c1cc(O)c(O)c(OC(=O)c2cc(O)c(O)c(O)c2)c1	nt	nt	nt	45µM*	nt
COc1ccc(C2C(C(=O)Nc3cccnc3)=C(C)Nc3nc(-c4ccco4)nn32)cc1 (stereo unspecified)	0%	13%	6%	50µM*	-5%
Cc1[nH]c(=O)[nH]c(=O)c1/C=N/NC(=O)CCCCCNC(=O)OC(C)(C)C	?	-13%	2%	10%	4%
CC1(C)CC(=O)C2=C(C1)N(Cc1ccco1)C(=O)C2(NC(=O)C1CCCCC1)C(F)(F)F (stereo unspecified)	5%	3%	10%	32µM*	-3%
Cc1cccc(NC(=O)CN2C(=O)N/C(=C\c3ccc(-c4cccc(C(=O)O)c4)o3)C2=O)c1	-6%	2%	13%	56µM*	-27%
CCOC(=O)c1cnc2c(C#N)c(C)nn2c1-c1ccccc1	0%	2%	-1%	0%	-4%
CC1=CC(C)(C)N(C(=O)CSc2nnc(N)s2)c2cc(C)c(C)cc21	2%	-4%	8%	-15%	5%
O=C(NCc1ccco1)/C(=C\C=C\c1ccccc1)NC(=O)c1ccco1	-1%	-7%	-3%	0%	-2%
Cn1cnc([N+](=O)[O-])c1Sc1ccc([N+](=O)[O-])cc1	0%	34%	3%	nt	-5%
O=S(=O)(c1ccccc1)N1CCN(c2ncnc3sc(-c4ccccc4)cc23)CC1	7%	11%	2%	-12%	7%
